Screening data: PubChem BioAssay, several laboratories
Sampled rows, rich in hits. Any-hit rate of the full collection: about 3.1%.
Mcl1 Noxa PPI = Mcl-1/Noxa binding inhibitors, primary screen, biochemical, TR-FRET, 1536-well; Induced myeloid leukemia cell differentiation protein Mcl-1 (Homo sapiens), Q07820; TR-FRET Mcl-1/Noxa peptide binding, 2 h; inhibition, % at 21.7 µM; 1.5% of 220,000 active; AID 1022, 2008;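 active = compounds that cut the protein-peptide binding signal by more than 50% relative to plate controls in a single-dose test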;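 also: His-tagged Mcl-1 with rhodamine Noxa BH3 peptide and terbium anti-His antibody; 0% = Mcl-1 plus Noxa peptide wells and 100% = peptide-only wells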
p47phox inh = p47phox/p22phox peptide binding inhibitors, primary screen, biochemical, uHTS, NADPH oxidase regulatory subunit; Neutrophil cytosol factor 1 (Homo sapiens), P14598; fluorescence polarization, 2 h; inhibition, % at 24.7 µM; 0.53% of 220,000 active;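 active = inhibition above about 30%, limit read from the data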;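 also: 0% = p47phox with labelled peptide and 100% = labelled peptide alone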
Target sequence (P14598 whole entry, looked up): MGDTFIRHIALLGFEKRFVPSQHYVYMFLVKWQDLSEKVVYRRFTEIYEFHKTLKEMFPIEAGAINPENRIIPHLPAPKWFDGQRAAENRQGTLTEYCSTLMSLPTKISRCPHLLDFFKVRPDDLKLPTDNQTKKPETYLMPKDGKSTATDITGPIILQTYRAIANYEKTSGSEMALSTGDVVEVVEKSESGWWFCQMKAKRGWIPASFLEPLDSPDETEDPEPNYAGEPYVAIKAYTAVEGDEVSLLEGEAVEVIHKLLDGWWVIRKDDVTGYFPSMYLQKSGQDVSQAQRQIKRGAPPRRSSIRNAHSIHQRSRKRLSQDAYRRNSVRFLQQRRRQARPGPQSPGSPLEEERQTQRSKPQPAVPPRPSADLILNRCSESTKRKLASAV
Mcl1 Bid PPI = Mcl-1/Bid binding inhibitors, primary screen, biochemical, TR-FRET, 1536-well. inhibition, % at 21.7 µM. 0.97% of 220,000 active. TR-FRET Mcl-1/Bid-Dy647 peptide binding;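 active = compounds that cut the binding signal by more than half at the single screening dose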;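 also: His-tagged Mcl-1 with europium anti-His antibody binding Bid BH3 peptide; 0% = Mcl-1 plus peptide wells and 100% = peptide-only wells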
14-3-3 Bad PPI = inhibitors of 14-3-3 zeta/Bad binding, primary screen, biochemical, TR-FRET, bovine 14-3-3 zeta; TR-FRET 14-3-3zeta/Dy647-pBad peptide displacement, 1 h; AID 781, 2007; 14-3-3 protein zeta/delta (Bos taurus), P63103; inhibition, % at 21.7 µM; 0.71% of 220,000 active;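 active = inhibition above about 70%, limit read from the data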;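 also: 0% = full 14-3-3 plus peptide FRET controls and 100% = background without 14-3-3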
Target sequence (P63103 whole entry, looked up): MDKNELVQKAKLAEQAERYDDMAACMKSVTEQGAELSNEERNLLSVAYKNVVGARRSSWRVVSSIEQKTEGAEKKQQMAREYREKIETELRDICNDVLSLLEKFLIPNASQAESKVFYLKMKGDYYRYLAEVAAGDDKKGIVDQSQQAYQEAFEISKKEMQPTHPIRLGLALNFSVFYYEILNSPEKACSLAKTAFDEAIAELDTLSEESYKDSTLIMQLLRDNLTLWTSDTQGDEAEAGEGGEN
Mcl-1 Bim block = inhibitors of Bim peptide binding to Mcl-1, primary screen, biochemical, bead-based flow cytometry, multiplex. Induced myeloid leukemia cell differentiation protein Mcl-1 (Homo sapiens), Q07820. Bim peptide-Mcl-1 binding. inhibition, % at 10 µM. 0.1% of 190,000 active. AID 1009, 2008; in the data active = inhibition above about 40%;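 also: 0% = no compound tracer wells and 100% = peptide blocker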
An asterisk follows results filed as active; [ ] = dose if it differs, or a comment.

Screening CC(C)(C)N=Cc1cc(-c2ccccc2)sc1O returned Mcl1 Noxa PPI 7.2, p47phox inh -6.8, Mcl1 Bid PPI -107.0, 14-3-3 Bad PPI -7.8 and Mcl-1 Bim block -1.0.
Screening COC(=O)c1ccc(Oc2coc3cc(OCc4ccc([N+](=O)[O-])cc4)ccc3c2=O)cc1 returned Mcl1 Noxa PPI 55.3*, p47phox inh -10.0, Mcl1 Bid PPI 94.5*, 14-3-3 Bad PPI -0.6 and Mcl-1 Bim block 0.0.
For CSc1ccccc1C(=O)C1CCCN(Cc2cnn(-c3ccccc3)c2)C1 (stereo not drawn) the results were Mcl1 Noxa PPI -4.1, Mcl1 Bid PPI -5.0, 14-3-3 Bad PPI 7.2 and Mcl-1 Bim block -1.0.
For O=C(Cc1cccs1)N/N=C/C=C/c1ccco1 the results were Mcl1 Noxa PPI 70.3*, p47phox inh -2.5, Mcl1 Bid PPI -30.4, 14-3-3 Bad PPI -2.2 and Mcl-1 Bim block -3.0.
For Cc1ccc(-n2[nH]c(=O)c3cccnc32)cc1 the results were Mcl1 Noxa PPI 64.6*, p47phox inh -1.6, Mcl1 Bid PPI -11.2, 14-3-3 Bad PPI -12.9 and Mcl-1 Bim block -5.0.
CN=c1scc(-c2ccccc2F)n1/N=C/c1ccc(O)c(O)c1O was read as Mcl1 Noxa PPI 57.6*, p47phox inh -4.0, Mcl1 Bid PPI -38.5, 14-3-3 Bad PPI 7.6 and Mcl-1 Bim block -1.0.
Screening CCOC(=O)CSc1nnc(CSc2nc3ccccc3s2)n1C returned Mcl1 Noxa PPI 4.0, p47phox inh 1.7, Mcl1 Bid PPI -1.9, 14-3-3 Bad PPI 9.4 and Mcl-1 Bim block -1.0.
For Cc1ccc(/C=C2\SC(=S)N(C(Cc3ccccc3)C(=O)O)C2=O)cc1 (stereo not drawn) the results were Mcl1 Noxa PPI 23.2, p47phox inh -7.6, Mcl1 Bid PPI 19.9, 14-3-3 Bad PPI -13.2 and Mcl-1 Bim block 0.0.
Screening COc1ccc(C(CCN2CCOCC2)c2c(O)cc(OC)cc2OC)cc1 (stereo not drawn) returned Mcl1 Noxa PPI -8.2, p47phox inh -10.8, Mcl1 Bid PPI -47.0 and 14-3-3 Bad PPI -2.9.
For CCOC(=O)N1CCC(N2CCN(S(=O)(=O)CC)CC2)CC1 the results were Mcl1 Noxa PPI 11.6, p47phox inh -4.3, Mcl1 Bid PPI 7.8, 14-3-3 Bad PPI 71.8* and Mcl-1 Bim block -4.0.
Screening O=c1c(/C=N/OCc2ccc(Cl)cc2Cl)c[nH]n1-c1cccc(Cl)n1 returned Mcl1 Noxa PPI -41.3, p47phox inh -26.7, Mcl1 Bid PPI -70.7, 14-3-3 Bad PPI -16.5 and Mcl-1 Bim block -3.0.
For Cc1cc(/C=N/n2c(COc3ccccc3)nc3ccccc3c2=O)c(O)c([N+](=O)[O-])c1 the results were Mcl1 Noxa PPI 99.7*, p47phox inh -1.2, Mcl1 Bid PPI -16.9, 14-3-3 Bad PPI 48.6 and Mcl-1 Bim block 0.0.
`CC1=C(C#N)C(=O)NC(=O)/C1=C\c1ccc(-c2cc(C)c(C)cc2[N+](=O)[O-])o1` gave Mcl1 Noxa PPI 100.4*, p47phox inh 3.9, Mcl1 Bid PPI 91.7*, 14-3-3 Bad PPI 63.6 and Mcl-1 Bim block 1.0.
`O=C(CCN1C(=O)S/C(=C\c2ccccc2)C1=O)Nc1ccc(S(=O)(=O)Nc2nccs2)cc1` gave Mcl1 Noxa PPI 81.6*, p47phox inh -100.0, Mcl1 Bid PPI -84.5, 14-3-3 Bad PPI -5.1 and Mcl-1 Bim block -1.0.
Screening COc1cccc(N=c2oc3ccc(OC)cc3cc2-c2nc3ccccc3[nH]2)c1 returned Mcl1 Noxa PPI -250.1, p47phox inh 26.3, Mcl1 Bid PPI -182.3, 14-3-3 Bad PPI 78.6*[fluorescence artefact?] and Mcl-1 Bim block 0.0.
For O=C1N=c2ccccc2=C1c1sc(=S)n(CC2CCCO2)c1O (stereo not drawn) the results were Mcl1 Noxa PPI 5.9, p47phox inh -0.2, Mcl1 Bid PPI -3.0, 14-3-3 Bad PPI 14.9 and Mcl-1 Bim block 2.0.
Cc1ccc(S(=O)(=O)N(C)c2c(C)ccc(S(N)(=O)=O)c2C)cc1 was read as Mcl1 Noxa PPI 3.2, p47phox inh 6.0, Mcl1 Bid PPI 0.0, 14-3-3 Bad PPI -12.5 and Mcl-1 Bim block -1.0.
For Fc1cccc(Cl)c1CNc1ccc(N2CCCC2)cc1 the results were Mcl1 Noxa PPI 72.3*, p47phox inh 3.1, Mcl1 Bid PPI -39.7, 14-3-3 Bad PPI 27.4 and Mcl-1 Bim block 16.0.
Screening COc1ccc(C(c2c(O)ccc3ccccc23)N2CCOCC2)c(OC)c1 (stereo not drawn) returned Mcl1 Noxa PPI 79.2*, p47phox inh -8.1, Mcl1 Bid PPI 49.5, 14-3-3 Bad PPI -7.1 and Mcl-1 Bim block -5.0.
`C/C(=N\NC(=O)COc1ccc(C)cc1Br)c1cc([N+](=O)[O-])cs1` gave Mcl1 Noxa PPI -33.0, p47phox inh 31.5*, Mcl1 Bid PPI -26.8, 14-3-3 Bad PPI -5.6 and Mcl-1 Bim block 0.0.
Screening Cc1cc(C)c(OCC(=O)Nc2nnc(-c3ccco3)o2)c(C)c1 returned Mcl1 Noxa PPI 0.0, p47phox inh -0.3, Mcl1 Bid PPI -45.3, 14-3-3 Bad PPI -12.2 and Mcl-1 Bim block 0.0.
For O=C(NCCN1CCNCC1)c1ccccn1 the results were Mcl1 Noxa PPI 28.5, p47phox inh -0.1, Mcl1 Bid PPI 7.2, 14-3-3 Bad PPI 72.5* and Mcl-1 Bim block 0.0.
Screening CC1CCN(S(=O)(=O)c2cccc(C(=O)Nc3ccccn3)c2)CC1 returned Mcl1 Noxa PPI 4.4, p47phox inh -10.4, Mcl1 Bid PPI 79.0*, 14-3-3 Bad PPI -1.7 and Mcl-1 Bim block -4.0.
Screening CCCc1cc(=O)[nH]c(Nc2cc(OC)ccc2OC)n1 returned Mcl1 Noxa PPI 25.6, p47phox inh -12.8, Mcl1 Bid PPI 6.5, 14-3-3 Bad PPI 5.3 and Mcl-1 Bim block -2.0.
`O=C(CNCC1CCCO1)NCc1ccco1` (stereo not drawn) gave Mcl1 Noxa PPI 28.5, p47phox inh -2.8, Mcl1 Bid PPI -8.4, 14-3-3 Bad PPI 42.6 and Mcl-1 Bim block 2.0.
CCn1c(=O)c(C(=O)NCCNCCO)c(O)c2ccccc21 was read as Mcl1 Noxa PPI 11.4, p47phox inh -87.1, Mcl1 Bid PPI 51.9* and Mcl-1 Bim block -1.0.
CCC1CCC2(CC1)NNC(=S)NN2 was read as Mcl1 Noxa PPI -32.6, p47phox inh -5.8, Mcl1 Bid PPI -116.6, 14-3-3 Bad PPI 3.4 and Mcl-1 Bim block -5.0.
